Hit rate of the full screen: of about 420,000 compounds, about 50,000 (12%) were called active. Roughly 26% stayed inconclusive and do not appear here. The sample as a whole holds a higher share of actives than the screen did. Values without a mark were called inactive. The call rests on the fitted dose curve; in most records, active means well fitted inhibition curve with a large enough effect; inconclusive means small, poorly fitted or top-dose-only effect; inactive means flat fitted curve, though single readings scatter.
Test: qHTS for Inhibitors of human tyrosyl-DNA phosphodiesterase 1 (TDP1): qHTS in cells in presence of CPT; further: nearly all actives have a fitted effect of over 55% in size
Details: chicken DT40 Tdp1-/-;hTDP1 cells + 20 nM CPT, ATP luminescence, 48 h; series mostly up to 46.2 µM; activity change, negative = growth inhibition: at the top concentration
Summary of the method: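 Cell growth measured by CellTiter-Glo luminescence after a minimum 48 h, 37 C compound exposure with 20 nM CPT in Tdp1-knockout DT40 cells stably expressing hTDP1, seeded 400/well; qHTS titration format.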
On the % scale 0 is the no-effect control and ±100 the full control effect; potency means the concentration at half of the fitted maximal effect.

First: O=C(c1ccc(=O)oc1)N1CCC(C(O)(c2ccccc2)c2ccccc2)CC1
Second: CC1CCN(C(=O)/C(=C\c2ccccc2)NC(=O)c2ccccc2)CC1
The “activity change, negative = growth inhibition” value of the first is higher: 6.45% for the first, 1.54% for the second.

First: O=C(Cn1nnc(-c2ccc3c(c2)OCO3)n1)NCc1ccco1
Second: S=C(NCc1ccc2c(c1)OCO2)NCc1ccco1
The “activity change, negative = growth inhibition” value of the first is lower: -16% for the first, 3.98% for the second.

First: O=C(NCc1ccc2c(c1)OCO2)c1cc(F)c(F)cc1Cl
Second: COc1cc(OC)c(C(=O)NCc2ccc3c(c2)OCO3)cc1OC
The “activity change, negative = growth inhibition” value of the first is lower: 21.1% for the first, 24.6% for the second.

First: O=S(=O)(NC1CCCC1)c1ccc(-n2cnnn2)cc1
Second: Cc1ccc(S(=O)(=O)N2CCCCC2)cc1NC(=O)[C@@H]1CCCN1C(=O)c1cccs1
The “activity change, negative = growth inhibition” value of the first is higher: 13% for the first, 7.21% for the second.

Compared with `C/C(COc1ccccc1)=N\NC(=O)c1nnn(-c2nonc2N)c1-c1ccc(C)cc1`, `Cc1ccc(NC(=O)/C(=C\c2ccccc2)NC(=O)c2ccco2)cc1` is higher in “activity change, negative = growth inhibition” value: -13.7% for the first, 19.2% for the second.

Going from `COc1ccc(-c2cc(-c3ccccc3)nc3c2COc2ccc(Cl)cc2-3)cc1` to `COc1ccc(-n2c(=O)c3ccccc3n(Cc3ccccc3Cl)c2=O)cc1`, the “activity change, negative = growth inhibition” value rises from -28.4% to -12.9%.

Going from `CC(=O)c1ccc(Cc2ncc(C(F)(F)F)cc2Cl)s1` to `Cc1nn(CC#N)c(=O)n1N(C)c1ncc(C(F)(F)F)cc1Cl`, the “activity change, negative = growth inhibition” value rises from -6.15% to 10.2%.

Going from `Cc1cccc(OC(C)C(=O)N2CCc3ccccc3C2)c1` (stereo unspecified) to `O=C(Nc1ccccc1N1CCCCC1)c1cccc(F)c1`, the “activity change, negative = growth inhibition” value falls from -13.5% to -28.7%.

Compared with `COc1cc(N2C(=O)c3ccccc3C2=O)c(Cl)cc1C(=O)OCC(=O)N1CCOCC1`, `COc1ccccc1N1CCN(CC(=O)NC(=O)NCc2ccco2)CC1` is lower in “activity change, negative = growth inhibition” value: 3.81% for the first, -0.174% for the second.

Going from `COc1cccc(NC(=O)COC(=O)/C=C/c2ccco2)c1` to `Cc1cccc(OCC(=O)NCCCNC(=O)c2ccccn2)c1`, the “activity change, negative = growth inhibition” value rises from -23% to 12.5%.

Going from `CCOc1cc2ccccc2cc1C(=O)Nc1ccccn1` to `O=C(CNC(=O)COc1ccccc1)NCCc1ccccn1`, the “activity change, negative = growth inhibition” value rises from 0.36% to 25.9%.

First: CCCc1nnc(NC(=O)CCC(=O)NC2CC2)s1
Second: CCCc1ccc(C(=O)COC(=O)CN2C(=O)NC3(CCCCC3C)C2=O)cc1 (stereo unspecified)
The “activity change, negative = growth inhibition” value of the first is higher: 16.2% for the first, -21.8% for the second.

First: O=C(Nc1ccccc1N1CCOCC1)c1ccncc1
Second: CNCC(O)CN1CCN(c2ccccc2OC)CC1 (stereo unspecified)
The “activity change, negative = growth inhibition” value of the first is higher: -1.96% for the first, -3.99% for the second.

Going from `COC(=O)c1cccc(N(C(=O)CNC(=O)c2cccs2)C(C(=O)NCC2CCCO2)c2ccc(OC)c(OC)c2)c1` (stereo unspecified) to `Cc1ccc(C(=O)N/C(=C\c2cccs2)C(=O)NCCc2ccccn2)cc1C`, the “activity change, negative = growth inhibition” value falls from 1.61% to -4.71%.

Compared with `CNC(=O)CN1C(=O)c2cccnc2Sc2ccccc21`, `Cc1nn(CC(=O)NCCc2ccccc2)c(=O)c2cc3occc3n12` is higher in “activity change, negative = growth inhibition” value: -3.74% for the first, 1.61% for the second.

Compared with `CC(=O)N1CCC2(CCCN(c3ncccn3)C2)CC1`, `CC(C)NC(=O)N1CC[C@@]2(CCCN(C(=O)c3cccc(F)c3)C2)C1` is lower in “activity change, negative = growth inhibition” value: 12.2% for the first, 2.88% for the second.

Compared with `Cc1cc(F)ccc1S(=O)(=O)Nc1ccc(C(=O)N(C)Cc2ccco2)cc1`, `COc1c(C=O)c(CCN(C)C(=O)c2ccc(F)cc2)cc2c1OCO2` is higher in “activity change, negative = growth inhibition” value: -17.2% for the first, 1.5% for the second.

First: COc1cccc2c1OCC(CN1CCN(C3CCCCC3)C(CCO)C1)=C2 (stereo unspecified)
Second: Cc1cc(F)ccc1N1CCC(N2CCN(C)C(CCO)C2)CC1 (stereo unspecified)
The “activity change, negative = growth inhibition” value of the first is higher: 17.8% for the first, -17.2% for the second.

Going from `CC(=O)OC[C@H]1O[C@@H](O[C@H]2[C@H](O)[C@@H](OC(=O)c3ccccc3C(=O)O)[C@H](O)O[C@@H]2COC(C)=O)[C@H](O)[C@@H](OC(=O)c2ccccc2C(=O)O)[C@@H]1O` to `CC(C)[C@H](NC(=O)N1CC(=O)Nc2ccccc21)C(=O)N[C@@H](Cc1c[nH]c2ccccc12)C(=O)O`, the “activity change, negative = growth inhibition” value falls from 9.29% to 8.26%.

First: N#Cc1cc([N+](=O)[O-])ccc1NCC1CCCO1 (stereo unspecified)
Second: COc1ccc(S(=O)(=O)N2CCCCCC2)cc1NC(=O)Cc1ccc(OC)c(OC)c1
The “activity change, negative = growth inhibition” value of the first is lower: -1.48% for the first, 6.32% for the second.

First: O=C(O)CN1c2cccc3cccc(c23)S1(=O)=O
Second: O=C(O)c1cc(S(=O)(=O)N(Cc2ccccc2)c2ccccc2)ccc1Cl
The “activity change, negative = growth inhibition” value of the first is lower: 8.65% for the first, 14.8% for the second.

Compared with `Clc1ccc(C2CC(c3cccs3)n3ncnc3N2)cc1Cl` (stereo unspecified), `COc1ccc(C2CC(c3ccccc3)Nc3ncnn32)cc1` (stereo unspecified) is lower in “activity change, negative = growth inhibition” value: -15.9% for the first, -21.6% for the second.

Compared with `CCOC(=O)Cn1nnnc1C`, `COc1ccc2c(C)cc3nnnn3c2c1` is lower in “activity change, negative = growth inhibition” value: 2.09% for the first, 1.49% for the second.

Compared with `COc1cc2nnn(-c3ccncc3)c2cc1OC`, `O=c1c(CCc2ccccc2)nc2cncnc2n1C1CC1` is higher in “activity change, negative = growth inhibition” value: 1.19% for the first, 2.45% for the second.

Going from `COCCNC(=O)c1cc2c(Br)ccc(Br)c2nc1N` to `CCCNC(=O)C(=O)Nc1cc2c3c(c1)CCC(=O)N3CCC2`, the “activity change, negative = growth inhibition” value falls from 1.46% to -0.193%.

First: CCN(C(=O)Cn1cnc2sc(C)c(S(=O)(=O)N3CCN(c4ncccn4)CC3)c2c1=O)c1ccccc1F
Second: O=C(CSc1nnc(-c2ccccn2)n1-c1ccccc1)Nc1ccc2c(c1)OCO2
The “activity change, negative = growth inhibition” value of the first is lower: -17.6% for the first, 1.97% for the second.

First: CC(=O)c1ccc(N2C(=NC(=O)C(C)C)SC3CS(=O)(=O)CC32)cc1 (stereo unspecified)
Second: O=C(CN1CCN(CC(=O)Nc2ccc3c(c2)OCO3)CC1)Nc1ccc(F)cc1
The “activity change, negative = growth inhibition” value of the first is lower: -10.8% for the first, -6.39% for the second.

With `CC1(C(=O)NCc2ccc(F)c(F)c2)Cc2c(-c3ccc4c(c3)OCO4)ccnc2O1` (stereo unspecified) the Potency was 4.11 µM (active).
With `CC1(C(=O)NCc2ccco2)Cc2c(-c3ccc4c(c3)OCO4)ccnc2O1` (stereo unspecified) the Potency was 0.82 µM (active).
For `CCN(CC)CCOc1ccc2c(c1)C(=NNC(=O)c1ccccn1)c1cc(OCCN(CC)CC)ccc1-2`, the Potency was 5.17 µM (active).
In the case of `Cc1cc2c(cc1C)[n+](C)cn2CC(O)COCC1CC=CCC1` (stereo unspecified), the Potency is reported as 8.2 µM (active).
In the case of `O=C(Nc1ccccc1N1CCCCC1)c1ccc2nccnc2c1`, the Potency is reported as 20.6 µM (active).
For `O=C(c1cc(C(F)(F)F)cc(C(F)(F)F)c1)N1CCC[C@@]2(CCN(c3ccccn3)C2)C1`, the Potency was 16.4 µM (active).
In the case of `COc1cncc(-c2cnc3sc(NCCc4ccccn4)nn23)c1`, the Potency is reported as 13 µM (active).
For `FC(F)Oc1ccccc1C1CC(c2ccc(Br)s2)Nc2ncnn21` (stereo unspecified), the Potency was 11.6 µM (active).
With `COc1ccccc1N1CCN(CCN2C(=O)c3ccccc3C(C)(C)C2=O)CC1` the Potency was 14.6 µM (active).
For `CCOc1ccc(S(=O)(=O)N2CCCCC2)cc1NC(=O)CN1CCCC1c1cccs1` (stereo unspecified), the Potency was 3.66 µM (active).
For `Cc1csc[n+]1CCC1CCCCC1`, the Potency was 20 µM (active).
In the case of `O=C(CSc1nc(-c2cccc(F)c2)[nH]c1-c1ccccc1)Nc1ccc2c(c1)OCO2`, the Potency is reported as 10.3 µM (active).

Source: PubChem BioAssay AID686979 (National Center for Advancing Translational Sciences (NCATS), 2013)
